Results filed as inconclusive are left out. Active and inactive are the calls of the source. Calls follow the shape of the dose curve; as a rule, active = well fitted inhibition curve with a large enough effect; inconclusive = small, poorly fitted or top-dose-only effect, or effect the other way; inactive = no such curve, though single readings can be large or run the other way.
Assay: Confirmation Concentration-Response Assay for Inhibitors of the ERK Signaling Pathway using a Homogeneous Screening Assay
Settings: HEK293 cells, hormone-stimulated phospho-ERK AlphaScreen; series mostly up to 40.9 µM
Method in brief: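 Vasopressin-V1b-expressing HEK293 cells, seeded overnight in 1% FBS, pretreated 30 min at 37C with compounds, then stimulated 5 min with 25 nM vasopressin. Phospho-ERK read by AlphaScreen after lysis and 5 hr beads; AC50 from Hill fit, normalized to DMSO and vasopressin.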

Structure (SMILES) | Potency
Cc1noc(NS(=O)(=O)c2ccc(NC(=O)COc3ccc(Cl)cc3Cl)cc2)c1C | inactive
c1ccc(Oc2nc(NCc3ccco3)nc(NCc3ccco3)n2)cc1 | inactive
C=C[C@]1(C)CC(=O)[C@@]2(O)[C@@]3(C)C(O)CCC(C)(C)C3C(O)C(OC(C)=O)[C@@]2(C)O1 (some centres not stated) | inactive
COc1ccc(N=C2C(=Nc3ccc(OC)cc3)N(c3ccccc3)C(=S)N2C(=O)c2ccc(Cl)cc2)cc1 | 3.16 µM (active)
CC1(C)OC(c2ccccc2)=C/C(=C/C=C2C(=O)c3ccccc3C2=O)O1 | 14.1 µM (active)
COc1ccc(N=C2C(=Nc3ccc(OC)cc3)N(c3ccc(OC)cc3)C(=S)N2C)cc1 | 15.8 µM (active)
COc1ccc(CC(=O)Nc2cccc(-c3nnc(-c4ccc(C)cc4)o3)c2)cc1OC | 5.62 µM (active)
Cn1nc(-c2ccc(Cl)cc2)nc2c(=O)n(C)c(=O)nc1-2 | inactive
COc1cc2ncnc(Nc3cccc(Cl)c3)c2cc1OC | inactive
COc1ccc(C2=Nn3c(nnc3-c3ccccc3OC)SC2)cc1OC | 2.24 µM (active)
C/C(=N\Nc1nnc(-c2ccccc2)c(-c2ccccc2)n1)c1cccc([N+](=O)[O-])c1 | inactive
CS(=O)(=O)CCNCc1nc(-c2ccc3ncnc(Nc4ccc(OCc5cccc(F)c5)c(Cl)c4)c3c2)cs1 | inactive
CCCN(CCC)S(=O)(=O)c1cccc(C(=O)Nc2ccc3c(c2)OCO3)c1 | inactive
C=CS(=O)(=O)c1ccc(Oc2ccc(S(=O)(=O)C=C)cc2)cc1 | 7.08 µM (active)
CCOC(=O)c1ccc(NC(=O)c2ccc(C)c(S(=O)(=O)N3CCOCC3)c2)cc1 | 8.91 µM (active)
c1ccc(-c2csc(-c3nc4ccccc4[nH]3)n2)cc1 | 35.5 µM (active)
Cc1ccc(Nc2ncnc3sc(C)c(C)c23)cc1 | inactive
O=C1c2ccccc2C(=O)c2c1cccc2N1CCCC1 | 17.8 µM (active)
O=C(Nc1ccc(N2CCN(C(=O)c3ccco3)CC2)c(Cl)c1)c1cc2ccccc2o1 | 7.94 µM (active)
CN(C)CCCn1cc(C2=C(c3c[nH]c4ccccc34)C(=O)NC2=O)c2ccccc21 | 1.26 µM (active)
COc1ccc(N=C2C(=Nc3ccc(OC)cc3)N(c3ccc(N(C)C)cc3)C(=S)N2c2ccc(OC)cc2)cc1 | 5.62 µM (active)
CC(=O)N1CCC(=NNc2nc3ccccc3s2)CC1 | inactive

Reference: PubChem BioAssay AID1724 (National Center for Advancing Translational Sciences (NCATS), 2009)
